From paper PMC9911399, “Two distinct binding modes provide the RNA-binding protein RbFox with extraordinary sequence specificity”
Where a chain is given by its changes, count along the chain named. The full ranking holds about 16,000 sequences; the median of “ka relative to ugcaugu” is about 0.0091, and the highest 2% start at about 0.032. This excerpt belongs to a sample that is enriched for the highest values.

B1: CUGGACU (DNA:RNA)
RNA: GGGAGACCGGAAUUCAGAUUGUCCCUGGACUUUAAAUCCCGUCGUAGCCACCA
DNA 1: CAATCTGAATTCCGGTCTCCC
DNA 2: TGGTGGCTACGACGGGATT
B2: AUUAGUU (DNA:RNA)
RNA: B1 RNA with C25A, G27U, G28A, A29G, C30U
DNA 1: CAATCTGAATTCCGGTCTCCC
DNA 2: TGGTGGCTACGACGGGATT
B3: UACCGUC (DNA:RNA)
RNA: GGGAGACCGGAAUUCAGAUUGUCCUACCGUCUUAAAUCCCGUCGUAGCCACCA
DNA 1: CAATCTGAATTCCGGTCTCCC
DNA 2: TGGTGGCTACGACGGGATT
B4: ACUAUCA (DNA:RNA)
RNA: B1 RNA with C25A, U26C, G27U, G28A, A29U, U31A
DNA 1: CAATCTGAATTCCGGTCTCCC
DNA 2: TGGTGGCTACGACGGGATT
B5: UGGGUGG (DNA:RNA)
RNA: B1 RNA with C25U, U26G, A29U, C30G, U31G
DNA 1: CAATCTGAATTCCGGTCTCCC
DNA 2: TGGTGGCTACGACGGGATT
B6: GUCGUUC (DNA:RNA)
RNA: B3 RNA with U25G, A26U, C28G, G29U
DNA 1: CAATCTGAATTCCGGTCTCCC
DNA 2: TGGTGGCTACGACGGGATT
B7: UUGUCCC (DNA:RNA)
RNA: B1 RNA with C25U, G28U, A29C, U31C
DNA 1: CAATCTGAATTCCGGTCTCCC
DNA 2: TGGTGGCTACGACGGGATT
B8: GUGCGUG (DNA:RNA)
RNA: B3 RNA with U25G, A26U, C27G, C31G
DNA 1: CAATCTGAATTCCGGTCTCCC
DNA 2: TGGTGGCTACGACGGGATT
B9: GUGUGCG (DNA:RNA)
RNA: B1 RNA with C25G, G28U, A29G, U31G
DNA 1: CAATCTGAATTCCGGTCTCCC
DNA 2: TGGTGGCTACGACGGGATT
B10: UUGCGUG (DNA:RNA)
RNA: B3 RNA with A26U, C27G, C31G
DNA 1: CAATCTGAATTCCGGTCTCCC
DNA 2: TGGTGGCTACGACGGGATT
B11: UUGUGUG (DNA:RNA)
RNA: B3 RNA with A26U, C27G, C28U, C31G
DNA 1: CAATCTGAATTCCGGTCTCCC
DNA 2: TGGTGGCTACGACGGGATT
B12: CGUGUCC (DNA:RNA)
RNA: B1 RNA with U26G, G27U, A29U, U31C
DNA 1: CAATCTGAATTCCGGTCTCCC
DNA 2: TGGTGGCTACGACGGGATT
B13: UUGGGAA (DNA:RNA)
RNA: B1 RNA with C25U, A29G, C30A, U31A
DNA 1: CAATCTGAATTCCGGTCTCCC
DNA 2: TGGTGGCTACGACGGGATT
B14: UUGGGUG (DNA:RNA)
RNA: B1 RNA with C25U, A29G, C30U, U31G
DNA 1: CAATCTGAATTCCGGTCTCCC
DNA 2: TGGTGGCTACGACGGGATT
B15: UUGCGUC (DNA:RNA)
RNA: B3 RNA with A26U, C27G
DNA 1: CAATCTGAATTCCGGTCTCCC
DNA 2: TGGTGGCTACGACGGGATT
B16: CUUGUCC (DNA:RNA)
RNA: B1 RNA with G27U, A29U, U31C
DNA 1: CAATCTGAATTCCGGTCTCCC
DNA 2: TGGTGGCTACGACGGGATT
B17: UUGGGGG (DNA:RNA)
RNA: B1 RNA with C25U, A29G, C30G, U31G
DNA 1: CAATCTGAATTCCGGTCTCCC
DNA 2: TGGTGGCTACGACGGGATT
B18: CCGUGCG (DNA:RNA)
RNA: B1 RNA with U26C, G28U, A29G, U31G
DNA 1: CAATCTGAATTCCGGTCTCCC
DNA 2: TGGTGGCTACGACGGGATT

The binders below were run against T1, RBFOX1 RRM (Homo sapiens, UniProt Q9NWB1 109-208) (assay: EMSA; HiTS-Eq, 1 nM pool, 10 min; buffer printed only for the single-RNA assays: 10 mM Tris pH 7.5, 150 mM NaCl, 3.4 mM EDTA, 0.001% NP-40, 30 C). Settings: tags: His6 N-terminal (pET28a); label: 5' 32P.
T1 sequence: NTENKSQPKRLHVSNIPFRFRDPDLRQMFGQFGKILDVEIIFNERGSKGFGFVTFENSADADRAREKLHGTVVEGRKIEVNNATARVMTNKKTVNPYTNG
In short: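 A pool of RNA with 7 randomized nucleotides, 5′-radiolabelled and with DNA-annealed flanks, was equilibrated at 1 nM for 10 min in 50 µL with purified RbFox RRM, wild type or mutant, across increasing protein concentrations. Free RNA was separated by 8% native PAGE, excised, reverse-transcribed, barcoded by PCR and sequenced. Relative association constants were obtained from read-count changes of each RNA species versus the control reaction and normalised to the cognate motif.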
In the case of B1, the binding signal is reported as 0.00842 KA relative to UGCAUGU. B2 was tested, and the binding signal was 0.00711 KA relative to UGCAUGU. B3 was tested, and the binding signal was 0.0072 KA relative to UGCAUGU. With B4 the binding signal was 0.00217 KA relative to UGCAUGU. In the case of B5, the binding signal is reported as 0.0279 KA relative to UGCAUGU. B6 was tested, and the binding signal was 0.0139 KA relative to UGCAUGU. For B7, the binding signal was 0.0102 KA relative to UGCAUGU. In the case of B8, the binding signal is reported as 0.0481 KA relative to UGCAUGU. With B9 the binding signal was 0.0191 KA relative to UGCAUGU. With B10 the binding signal was 0.0447 KA relative to UGCAUGU. B11 was tested, and the binding signal was 0.0403 KA relative to UGCAUGU. With B12 the binding signal was 0.00858 KA relative to UGCAUGU. For B13, the binding signal was 0.0102 KA relative to UGCAUGU. With B14 the binding signal was 0.0408 KA relative to UGCAUGU. With B15 the binding signal was 0.0198 KA relative to UGCAUGU. In the case of B16, the binding signal is reported as 0.0101 KA relative to UGCAUGU. With B17 the binding signal was 0.0118 KA relative to UGCAUGU. B18 was tested, and the binding signal was 0.0124 KA relative to UGCAUGU.
